Records with an inconclusive call do not appear. Active and inactive are the calls of the source. The calls were made as follows, unless noted: active = hit-call score of the fitted dose curve at least 0.9, where 1 is the maximum; inactive = score below 0.9.
Key:
[1] = ATG_TCF_b_cat_CIS: Attagene CIS-FACTORIAL HepG2 Assay for human T-Cell-Factor with beta-catenin (TCF/b-cat) (AID 2282965); settings: HepG2 TCF/beta-catenin cis-reporter transcription, actives raise or lower the signal
In short: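 HepG2, transient MRTU transfection, cis-element-driven reporters (endogenous TFs). 24 h compound exposure. Readout: reporter mRNA by RT-PCR + 6-FAM primer extension, HpaI digest, capillary electrophoresis. Gain/loss fit vs DMSO baseline.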

[2] = ATG_TAL_CIS: Attagene CIS-FACTORIAL HepG2 Assay for human TAL Basal Promoter (AID 2282966); settings: HepG2 Attagene cis-factorial TAL promoter reporter; actives raise or lower the signal;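 also: background control endpoint measuring basal TAL promoter reporter mRNA not a specific factor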
In short: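 Readout: reporter mRNA, fluorescence by CE. System: HepG2, transient multi-reporter transfection, endogenous TF activity. Exposure: 24 h. Analysis: bidirectional, DMSO-normalized; background control.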

[3] = ATG_TGFb_CIS: Attagene CIS-FACTORIAL HepG2 Assay for human Transforming Growth Factor (TGF) (AID 2282967); settings: HepG2 Attagene CIS TGFb reporter, mRNA transcription; actives raise or lower the signal
In short: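 Cells were dosed for 24 hours, after which total RNA was reverse-transcribed and reporter sequences amplified, labeled and sized by capillary electrophoresis. Activity was fitted in both directions against DMSO.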

[4] = ATG_VDRE_CIS: Attagene CIS-FACTORIAL HepG2 Assay for human Vitamin D Receptor Element (VDRE) (AID 2282968); settings: HepG2 VDRE cis-reporter transcription, actives raise or lower the signal
In short: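 Transiently transfected HepG2 cells carrying cis-regulated reporter transcription units were exposed for 24 h. Reporter mRNA was measured by RT-PCR with fluorescent labelling and capillary electrophoresis, and fitted in both directions against DMSO.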

[5] = biological target: X-box-binding protein 1 (Homo sapiens) (UniProt P17861); test: ATG_Xbp1_CIS: Attagene CIS-FACTORIAL HepG2 Assay for human X-box Binding Protein 1 (XBP1) (AID 2282972); settings: HepG2 XBP1 cis-element reporter, Attagene multiplex; actives raise or lower the signal
In short: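 HepG2, transient MRTU transfection (cis-promoter driven), 24 h compound exposure. Total RNA → oligo(dT) RT → PCR → 6-FAM labeling → HpaI cut → CE. Bidirectional fit vs DMSO.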

[6] = ATG_M_19_TRANS: Attagene TRANS-FACTORIAL HepG2 Assay for M19 Transcription Factor (Internal Marker) (AID 2282974; active = hit-call score of the fitted dose curve at least 0.9, where 1 is the maximum); settings: HepG2 Attagene TRANS-FACTORIAL M19 internal marker reporter
In short: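 Transfected HepG2 (GAL4-UAS MRTUs), 24 h compound, TriZol RNA, DNase-treated RT, reporter PCR, FAM label, HpaI digest, CE fluorescence; gain vs DMSO.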

[7] = ATG_GAL4_TRANS: Attagene TRANS-FACTORIAL HepG2 Assay for GAL4 (Internal Marker) (AID 2282976; active = hit-call score of the fitted dose curve at least 0.9, where 1 is the maximum); settings: HepG2 Attagene TRANS GAL4 internal marker reporter
In short: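 Fluorescence from capillary electrophoresis of labelled RT-PCR products quantifies reporter mRNA induction after 24 h dosing of HepG2 cells carrying transfected GAL4-UAS reporter transcription units. Vehicle DMSO serves as baseline.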

[8] = biological target: Steroid hormone receptor ERR1 (Homo sapiens) (UniProt P11474); test: ATG_ERRa_TRANS: Attagene TRANS-FACTORIAL HepG2 Assay for human Estrogen-Related Receptor alpha (ERRa) (AID 2282971; active = hit-call score of the fitted dose curve at least 0.9, where 1 is the maximum); settings: HepG2 Attagene TRANS reporter, ERRa transactivation
In short: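 HepG2 cells were transiently transfected with multiple GAL4-UAS reporter units, then dosed with compound for 24 h. Total RNA was reverse-transcribed, reporter cDNA PCR-amplified and fluorescently labelled, and fragments resolved by capillary electrophoresis; induction was compared with DMSO.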

[9] = biological target: Nuclear receptor subfamily 1 group I member 3 (Homo sapiens) (UniProt Q14994); test: ATG_CAR_TRANS: Attagene TRANS-FACTORIAL HepG2 Assay for human Constitutive Androstane Receptor (CAR) (AID 2282969; active = hit-call score of the fitted dose curve at least 0.9, where 1 is the maximum;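 also: activators raise reporter mRNA above DMSO so AC50 marks induction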); settings: HepG2 Attagene TRANS-FACTORIAL CAR reporter
In short: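 HepG2 cells transiently transfected with GAL4-UAS reporter units; TRANS format reads activity of exogenous chimeric NR-Gal4 protein. After 24 h dosing, reporter mRNA quantified by RT-PCR, 6-FAM labelling and capillary electrophoresis; gain of signal fitted against DMSO.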

[10] = biological target: Estrogen receptor (Homo sapiens) (UniProt P03372); test: ATG_ERa_TRANS: Attagene TRANS-FACTORIAL HepG2 Assay for human Estrogen Receptor alpha (ERa) (AID 2282970; active = hit-call score of the fitted dose curve at least 0.9, where 1 is the maximum); settings: HepG2 Attagene TRANS ERa GAL4 reporter, mRNA
In short: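 Transactivation via ERa-Gal4 chimera in HepG2; 24 hour incubation; reporter mRNA detected by fluorescence RT-PCR and capillary electrophoresis.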

Measured: outcome

Sequence of Estrogen receptor (Homo sapiens) (P03372 whole entry, looked up, the tested form may be a part): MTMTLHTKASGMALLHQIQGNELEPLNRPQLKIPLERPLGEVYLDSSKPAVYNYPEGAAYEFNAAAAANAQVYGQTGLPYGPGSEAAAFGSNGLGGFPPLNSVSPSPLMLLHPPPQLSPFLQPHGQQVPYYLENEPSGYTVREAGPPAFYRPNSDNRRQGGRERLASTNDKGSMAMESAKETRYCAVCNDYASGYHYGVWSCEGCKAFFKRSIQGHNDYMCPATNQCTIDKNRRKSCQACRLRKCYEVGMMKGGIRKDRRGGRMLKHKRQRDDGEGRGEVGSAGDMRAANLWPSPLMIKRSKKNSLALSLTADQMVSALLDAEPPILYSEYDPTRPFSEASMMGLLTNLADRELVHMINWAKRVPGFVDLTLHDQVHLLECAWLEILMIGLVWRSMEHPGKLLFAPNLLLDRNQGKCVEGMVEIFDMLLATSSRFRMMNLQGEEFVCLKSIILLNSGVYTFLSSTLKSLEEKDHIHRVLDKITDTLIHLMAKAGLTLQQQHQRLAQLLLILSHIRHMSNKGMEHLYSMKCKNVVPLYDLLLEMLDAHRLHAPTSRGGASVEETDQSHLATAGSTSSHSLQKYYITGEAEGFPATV
Sequence of Nuclear receptor subfamily 1 group I member 3 (Homo sapiens) (Q14994 whole entry, looked up, the tested form may be a part): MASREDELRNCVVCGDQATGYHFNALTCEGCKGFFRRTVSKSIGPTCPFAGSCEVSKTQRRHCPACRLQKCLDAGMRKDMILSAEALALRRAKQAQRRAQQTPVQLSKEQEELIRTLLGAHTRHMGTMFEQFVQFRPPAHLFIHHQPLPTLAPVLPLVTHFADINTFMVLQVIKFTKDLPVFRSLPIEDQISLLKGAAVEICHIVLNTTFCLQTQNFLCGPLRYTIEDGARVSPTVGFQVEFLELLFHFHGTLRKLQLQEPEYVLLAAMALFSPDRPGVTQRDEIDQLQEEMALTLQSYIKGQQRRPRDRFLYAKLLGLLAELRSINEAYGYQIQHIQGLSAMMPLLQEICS
Sequence of Steroid hormone receptor ERR1 (Homo sapiens) (P11474 whole entry, looked up, the tested form may be a part): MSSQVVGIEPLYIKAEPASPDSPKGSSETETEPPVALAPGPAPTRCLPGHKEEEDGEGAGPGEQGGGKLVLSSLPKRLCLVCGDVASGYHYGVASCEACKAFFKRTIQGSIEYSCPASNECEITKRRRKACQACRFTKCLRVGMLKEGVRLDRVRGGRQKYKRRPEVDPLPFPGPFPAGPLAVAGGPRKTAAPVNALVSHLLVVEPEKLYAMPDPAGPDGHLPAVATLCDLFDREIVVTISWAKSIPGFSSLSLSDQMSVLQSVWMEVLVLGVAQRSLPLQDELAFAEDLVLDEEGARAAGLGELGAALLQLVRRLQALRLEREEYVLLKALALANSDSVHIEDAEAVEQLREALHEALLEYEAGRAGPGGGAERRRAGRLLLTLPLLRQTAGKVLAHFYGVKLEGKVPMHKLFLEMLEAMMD
Sequence of X-box-binding protein 1 (Homo sapiens) (P17861 whole entry, looked up): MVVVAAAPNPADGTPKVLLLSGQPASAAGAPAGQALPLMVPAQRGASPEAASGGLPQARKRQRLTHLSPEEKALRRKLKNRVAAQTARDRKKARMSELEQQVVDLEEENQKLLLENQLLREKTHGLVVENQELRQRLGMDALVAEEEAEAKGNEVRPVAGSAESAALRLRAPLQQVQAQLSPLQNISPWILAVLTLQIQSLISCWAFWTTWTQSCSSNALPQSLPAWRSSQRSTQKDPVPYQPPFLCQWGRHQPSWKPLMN

CC(=O)c1cccnc1
inactive: [1] | [2] | [3] | [4] | [5] | [6]

Cc1ccncc1
inactive: [1] | [2] | [3] | [4] | [5] | [7]

ClCCOCCOCCCl
inactive: [1] | [2] | [3] | [4] | [5] | [7]

OCCCO
inactive: [1] | [2] | [3] | [4] | [5] | [7]

CCCO
inactive: [1] | [2] | [3] | [4] | [5] | [6] | [7]

CCC(=O)OCC=Cc1ccccc1
inactive: [1] | [2] | [3] | [4] | [5] | [7]

CC(=O)CC(=O)N(C)C
inactive: [1] | [2] | [3] | [4] | [5] | [7]

C=CCOCC(O)CO (stereo unspecified)
inactive: [1] | [2] | [3] | [4] | [5] | [7]

O=S1(=O)CC=CC1
inactive: [1] | [2] | [3] | [4] | [5] | [6] | [7]

CCCCOC(=O)C(C)OC(=O)CCC (stereo unspecified)
inactive: [1] | [2] | [3] | [4] | [8] | [5] | [7]

CC1=CC[C@@H]2C[C@H]1C2(C)C
inactive: [1] | [2] | [3] | [4] | [5]

NC(N)=S
inactive: [1] | [2] | [3] | [4] | [5] | [7]

COC(=O)c1ccc(C(=O)OC)cc1
inactive: [1] | [2] | [3] | [4] | [5] | [7]

NS(=O)(=O)c1cc(C(=O)O)c(NCc2ccco2)cc1Cl
inactive: [1] | [2] | [3] | [4] | [5] | [7]

CCOC(=O)CC(C)C
inactive: [1] | [2] | [3] | [4] | [5] | [7]

C[N+](C)(C)CCO
inactive: [1] | [2] | [3] | [4] | [5] | [6]

O=C(O)c1ccc(C(=O)O)c(C(=O)O)c1
inactive: [1] | [2] | [3] | [9] | [10] | [8] | [5]

OCC=Cc1ccccc1
inactive: [1] | [2] | [3] | [4] | [5] | [6]

Cc1cccc(C)c1
inactive: [1] | [2] | [3] | [4] | [5]

CC1=CC(O)CC(C)(C)C1 (stereo unspecified)
inactive: [1] | [2] | [3] | [4] | [8] | [5] | [6] | [7]

CCCCCCCCOC(C)=O
inactive: [1] | [2] | [3] | [4] | [5] | [6]

CC/C=C\CCOC(=O)C(C)C
inactive: [1] | [2] | [3] | [4] | [5] | [7]

CCCOC(=O)CC
inactive: [1] | [2] | [3] | [4] | [5] | [7]

CCOC(=O)C(=O)OCC
inactive: [1] | [2] | [3] | [4] | [8] | [5] | [6] | [7]

C=CC(=O)OCCCCCC
inactive: [1] | [2] | [3] | [5] | [6] | [7]

OC[C@H]1O[C@@H](O[C@H]2[C@H](O)[C@@H](O)[C@H](O)O[C@@H]2CO)[C@H](O)[C@@H](O)[C@H]1O
inactive: [1] | [2] | [3] | [9] | [10] | [5] | [7]

CCCC(O)C(CC)CO (stereo unspecified)
inactive: [1] | [2] | [3] | [5]

CC(=O)CC(C)(C)C1CCCCC1
inactive: [1] | [2] | [3] | [9] | [10] | [8] | [5] | [7]

O=C(O)c1ccccc1O
inactive: [1] | [2] | [4] | [9] | [10] | [8] | [5] | [6] | [7]

O=C(O)C1=NN(c2ccc(S(=O)(=O)O)cc2)C(=O)C1
inactive: [1] | [2] | [3] | [10] | [5] | [6] | [7]
